Source: PubChem BioAssay (National Center for Advancing Translational Sciences (NCATS))
A selection: hits, their analogues and other compounds. The true share with any hit is near 11%.
Pf growth 48h: P. falciparum growth inhibition at 48 hours (one generation); P. falciparum luciferase growth in erythrocytes, 48 h; actives 5.9% (n = 310,000); Potency, µM (series often up to 28.7 µM), without a hit: at the highest dose activity change, negative = inhibition, most hits filed as inhibitors; further: on the % scale 0 is the no-effect control and ±100 the full control effect
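Luminescence readout; reporter = integrated firefly luciferase in P. falciparum. RBC culture at 2% hematocrit, 0.1% parasitemia final, 37 C/5% CO2; decreased signal taken as growth inhibition.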
Vaccinia mCherry: inhibitors of vaccinia virus infection (mCherry reporter signal); Vaccinia virus mCherry reporter infection, fluorescence; Potency, µM (top dose mostly 36.5 µM), inactives show top-dose activity change, negative = inhibition, hits mostly inhibitors; actives 0.63% (n = 310,000); AID 720579; calls by dose curve; tested in A549 cells; further: on the % scale 0 is the no-effect control and ±100 the full control effect; nearly all actives have a fitted effect of over 35% in size
HCV inh: blocks hepatitis C virus; Huh7.5.1 HCVcc-Cre infection, luciferase reporter, 44 h; Potency, µM (series often up to 41.8 µM), for the others: top-dose activity change, negative = inhibition, actives largely listed as inhibitors; actives 3.4% (n = 340,000); AID 651820; further: on the % scale 0 is the no-effect control and ±100 the full control effect
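Whole-lifecycle infectious HCVcc-Cre system; cells 1,000/well, compound then virus (~0.5 moi) added 4 h after plating, 44 h culture. Luciferase read 15 sec following 15 min substrate incubation, room temp.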
Pf growth 96h: P. falciparum growth inhibition at 96 hour, primary screen for plastid delayed-death inhibitors; P. falciparum luciferase reporter growth, 96 h; Potency, µM (highest dose often 28.7 µM), inactives show top-dose activity change, negative = inhibition, actives largely listed as inhibitors; actives 6.9% (n = 320,000); AID 504834; further: on the % scale 0 is the no-effect control and ±100 the full control effect
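Cell-based qHTS: luciferase-tagged P. falciparum in erythrocytes (2% hematocrit, 0.05% parasitemia final) incubated with compounds for 96 hours, 37 C, 5% CO2; luciferase detection reagent then added and luminescence measured.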
NS1 inh: blocks influenza NS1 protein function. AID 2326. actives 0.4% (n = 270,000). Potency, µM (titrated, usually from 46.1 µM), without a hit: at the highest dose activity, positive = more growth; calls by dose curve; further: actives are rising curves; nearly all actives have a fitted effect of over 50% in size
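Read-out: OD600 growth recovery of NS1-expressing budding yeast. Cells grown overnight at 30C in -URA glucose medium, washed, resuspended and diluted 1:100 in 2% galactose assay medium, pH 6.0. Same strain lacking NS1 served as positive control.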
VACV Venus inh: vaccinia inhibition (Venus reporter) | Potency, µM (titrated, usually from 36.5 µM), for the others: at the highest dose activity change, negative = inhibition, most hits filed as inhibitors | Vaccinia virus Venus reporter expression, fluorescence | AID 720580 | actives 0.46% (n = 330,000); calls by dose curve; tested in A549 cells; further: on the % scale 0 is the no-effect control and ±100 the full control effect; nearly all actives have a fitted effect of over 30% in size
The depositor's hits bear a star; i = inactive; ? = inconclusive; nt = not tested or not shown. Unless noted, the call rests on the fitted dose curve; in most records, active means well fitted inhibition curve with a large enough effect; inconclusive means small, poorly fitted or top-dose-only effect, or another doubt; inactive means no such curve, though single readings can be large or run the other way. Potency means the concentration at half of the fitted maximal effect.

SMILES	Pf growth 48h	Vaccinia mCherry	HCV inh	Pf growth 96h	NS1 inh	VACV Venus inh
COC(=O)c1cc(Nc2cc(C)nc3ncnn23)cc(C(=O)OC)c1	16%	-6%	-1%	-27%	?	4%
Cc1nonc1OCCNCc1c(C(=O)N(C)C)nc2ccc(Cl)cn12	?	i	-3%	27%	-52%	-2%
COc1ccc(C(CC(=O)N2CCOCC2)c2c(O)cc(OC)cc2OC)cc1 (configuration not stated)	39%	i	15%	68%	-5%	-2%
CCOc1ccc(-c2cc(C(=O)NCCOC)[nH]n2)c(C)c1	nt	-8%	nt	nt	nt	-3%
CCOP(=O)(OCC)c1nc(/C=C/c2ccccc2)oc1NCc1ccccc1	12µM*	?	?	44%	9%	-26%
COc1nc(-c2ccc(C)cc2)ccc1-c1noc(-c2cccnc2)n1	23%	-14%	4%	12µM*	-4%	-8%
O=C(Nc1ccccc1)Nc1ccc(Br)c(Cl)c1	?	?	13µM*	0%	-32%	?
COC(=O)c1c(-c2cccs2)csc1NC(=O)c1ccc(Cl)cc1	nt	-4%	nt	nt	nt	2%
Cc1ccccc1NC1=NCC(c2ccc([N+](=O)[O-])cc2)S1 (configuration not stated)	?	11µM*	-29%	-24%	nt	13µM*
c1ccc(-c2noc(CSc3nc4ccccc4o3)n2)cc1	10%	-20%	24%	74%	-12%	-8%
COCCN1C=C2C(=O)C(C)(OC(=O)c3cccs3)C(=O)C=C2C=C1CCCC(=O)OC (configuration not stated)	54%	-9%	?	?	3%	-7%
Cc1cc2c(cc1C)CSC(c1ccccc1O)SC2	-21%	nt	?	nt	-5%	nt
CCc1nnc(NC(=O)c2ccc(OC)cc2)s1	i	-13%	3%	-26%	nt	-4%
CN1CCN(C(=O)N(c2ccccc2)c2ccccc2)CC1	nt	-16%	-7%	nt	nt	-1%
Cc1cccn2c(=O)c3cc(C(=O)NCC4CCCO4)c(=N)n(C4CCCCC4)c3nc12 (configuration not stated)	?	i	?	1.3µM*	-2%	-13%
CCOC(=O)c1ccc(NC(=O)CN(c2ccc(C)cc2)S(=O)(=O)c2c(C)noc2C)cc1	nt	-25%	nt	nt	nt	-12%
Cc1nn(-c2ccccc2)c(Cl)c1C(=O)NCc1ccccc1F	?	-6%	-19%	?	-17%	-6%
Oc1ccc(C[C@@H]2CNC(=S)N2CCc2cc(C(F)(F)F)cc(C(F)(F)F)c2)cc1	-3%	i	2%	-9%	4%	-5%
COc1ccc(C(=O)N(c2ccc(C)cc2)C2C=CS(=O)(=O)C2)cc1OC (configuration not stated)	-6%	i	0%	?	nt	-15%
O=C(NCc1ccc2c(c1)CCN2C(=O)c1ccncc1)c1cccc(Cl)c1	nt	-23%	nt	nt	nt	-12%
COC1=C(OC)C(=O)C(CCCCCCCCCCO)=C(C)C1=O	?	nt	nt	6µM*	nt	nt
COc1ccc(-n2nc3c(N4CCC(C(=O)N5CCCCCC5)CC4)nnc(C)c3c2C)cc1	?	nt	11µM*	?	-1%	nt
Oc1cccc2ccc[n+](CC(O)CBr)c12 (configuration not stated)	nt	16%	nt	nt	nt	-4%
CCN(CC)CC(O)COc1ccccc1C(=O)CCc1ccccc1 (configuration not stated)	1.5µM*	i	-18%	nt	-18%	-17%
CCOc1ccc(S(=O)(=O)N(CC)CC(=O)NCc2cccnc2)cc1	8%	i	7%	12µM*	-8%	-14%
SMILES	Pf growth 48h	Vaccinia mCherry	HCV inh	Pf growth 96h	NS1 inh	VACV Venus inh
CC(C)CC(c1nnnn1Cc1ccc(F)cc1)N1CCC(C(N)=O)CC1 (configuration not stated)	-22%	-1%	3%	0%	nt	-1%
Cc1ccccc1N1CC(C(=O)Nc2ccncc2)CC1=O (configuration not stated)	-12%	-13%	32%	13µM*	nt	-2%
CN(CC(=O)N1CCCc2c1c(=O)oc1ccc(O)cc21)Cc1ccccc1	9.3µM*	nt	?	?	4%	nt
O=C1CCCc2c1[nH]c1ccccc21	-26%	nt	?	10%	-54%	nt
COc1ccccc1COC(=O)c1cccc(S(=O)(=O)N2CCCC2)c1	?	-6%	?	?	nt	-12%
O=S(=O)(c1ccc2oc(=S)[nH]c2c1)N1CCOCC1	?	-9%	-1%	8.3µM*	nt	1%
Cc1ccc(-c2cc(C(=O)NCCN3CCOCC3)c3ccccc3n2)o1	-6%	-2%	5%	?	4%	5%
Clc1nc2nc3n(c2nc1Cl)CCC3	52%	0%	7%	42%	2%	-8%
COC(=O)c1cc(S(=O)(=O)N2CCC(c3ccccc3)C2)c[nH]1 (configuration not stated)	30%	nt	11µM*	-14%	-12%	nt
COc1ccc(N(C2CSC2)S(=O)(=O)c2ccccc2)cc1	-13%	-18%	-3%	?	-3%	-19%
Cc1ccc(-c2cc(C(F)F)n3ncc(C(=O)N4CCCCC4c4cccnc4)c3n2)cc1 (configuration not stated)	1.7µM*	22%	?	4.1µM*	-3%	-3%
CCOC(=O)Cc1ncccc1C(=O)Nc1ccc(Oc2ccccc2)cc1	8.3µM*	-6%	-9%	12µM*	nt	-10%
Cc1ccc(C(c2c(NC(=O)c3ccco3)sc(C)c2C)N2CCOCC2)cc1 (configuration not stated)	nt	-20%	nt	nt	nt	-25%
COC(=O)C1=C(N)Oc2cc(C)n(CCCn3ccnc3)c(=O)c2C1c1ccc(Cl)cc1 (configuration not stated)	3.3µM*	nt	-11%	4.7µM*	-18%	-28%
Cc1ccc(-c2cc(C)nc3ncnn23)cc1	nt	nt	1%	12µM*	-16%	nt
CCN(C(=O)CN1CCN(C)CC1)c1c(N)n(Cc2ccccc2)c(=O)[nH]c1=O	3%	-12%	4%	-17%	nt	2%
COc1ccc(C(=O)n2nnc3ccccc32)cc1OC	5%	-14%	14%	7%	12%	-13%
COc1ccc(-c2cc(C(F)(F)F)nc(SCC(=O)Nc3sc4c(c3C#N)CCC4)n2)cc1	4.1µM*	nt	?	1.7µM*	13%	nt
Cc1ccc(N(CC(=O)Nc2cc(Cl)ccc2Oc2ccccc2)S(C)(=O)=O)c(C)c1	nt	nt	11µM*	12µM*	7%	?
C=CCn1c(SCC(=O)Nc2ccc(F)cc2)nc2ccccc2c1=O	?	nt	-20%	5.2µM*	-6%	nt
C=C1SC(Nc2c(C)cc(C)cc2C)=NC12CCCCC2	1.7µM*	-18%	-65%	?	-38%	-24%
